# Assay results from PubChem BioAssay (NCI).
# This is part of a sample that, as a whole, favours compounds with a hit. Of some 83,000 tested, about 20% had one in any assay.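 Single-dose data. Exposure time 48 hours. Values below 10 considered active.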 Unmarked numbers belong to inactive results. Active and inactive are the calls of the source.
# Tested on: NCI-H23 lung
# Test: NCI-60 one-dose screen, 48 h (100 = growth as untreated, 0 = no growth, -100 = all killed)
# Details: 10 µM unless noted
row,SMILES,growth
1,CC(C)(C)n1cc(-c2ccnc(NCCCNS(=O)(=O)c3cccc(F)c3)c2)c(-c2cccc(O)c2)n1,66.5%
2,Cc1ccc(N2CCN(C(C)C(N)=O)CC2)cc1 (centres undefined),104%
3,NC(N)=N/N=C/c1ccc(-c2ccc(-c3cc(Cl)cc(Cl)c3)s2)cc1,-39.2% (active)
4,Cc1ccc2nc(-c3cc4c([nH]c5ccccc54)c(-c4ccc(F)c(F)c4)n3)[nH]c2c1,84.1%
5,CNc1ccc(Br)c2c1C(=O)c1ccccc1C2=O,98.3%
6,O=C(O)c1cn(C2CC2)c2cc(N3CCN(C(=O)/C=C/c4ccc(Cl)cc4)CC3)c(F)cc2c1=O,86.8%
7,CCC1=CCC[C@@]2(C)CCC[C@@]3(C)CCCC(C)(C)[C@]1([O-])[O+]32,99.7%
8,O=c1[nH]c(-c2ccccc2)nc(CN2CCCCC2)c1O,103%
9,Cc1ccc(Nc2nnc(-c3ccc(Cl)cc3)o2)c(C)c1,84.4%
10,O=C(N/N=C/C=C\c1ccccc1)C(=O)N/N=C/C=C/c1ccccc1,103%
11,COc1cc(-c2nc(N=Nc3c(O)[nH]c4ccc(Br)cc34)[nH]c(=O)c2C#N)cc(OC)c1OC,102%
12,O=C(NNC(=O)N1c2ccccc2C=Cc2ccccc21)c1ccc2ccccc2c1,98.4%
13,COc1cccc(-c2nc3sccn3c2-c2ccnc(NCCCNS(=O)(=O)c3ccc(C(F)(F)F)cc3)c2)c1,70.4%
14,c1cc(C2=N[C@@H]3c4ccccc4C[C@@H]3O2)nc(C2=N[C@@H]3c4ccccc4C[C@@H]3O2)c1,98.1%
15,c1cc2[nH]ncc2cc1-c1nc2ccc3[nH]ncc3c2c2c1CCC2,70.2%
16,CCOC(=O)C1=C(C)NC(C)=C(C(=O)OCC)C1(C)C,113%
17,CCOC(=O)c1ccc2c(c1)nc(-c1ccc(OCc3ccccc3)c(OC)c1)n2-c1cc(C(C)(C)C)[nH]n1,88.1%
18,O=C1/C(=C/c2ccc(Cl)cc2)CN(C(=O)CCN2CCC(=NO)CC2)C/C1=C\c1ccc(Cl)cc1,-57% (active)
19,Cc1ccc(S(=O)(=O)NCCNc2cc(-c3cn(C(C)(C)C)nc3-c3cccc(O)c3)ccn2)cc1,74.7%
20,CC(C)CC1NC(C)(C)CO1 (centres undefined),105%

row,SMILES,growth
1,Cc1ccc(C(=O)C2=Cc3cc4ccccc4n3Cc3cnnn32)cc1,100%
2,Brc1ccc(-c2[nH]ncc2-c2c[nH]c3ccccc23)cc1,92.5%
3,CCn1c2ccccc2c2cc(NC(=O)Nc3ccc([N+](=O)[O-])cc3C)ccc21,41.5%
4,N=c1ccc2nc3ccc(N)cc3sc-2c1,12.8%
5,CCOC(=O)/C(C#N)=C1/C(=O)Nc2ccccc21,108%
6,O=[N+]([O-])c1ccc(Sc2ncccn2)c([N+](=O)[O-])c1,53.5%
7,O=C(O)C1CCCN1 (centres undefined),104%
8,OCc1ncc(-c2ccccc2)s1,93.1%
9,Oc1ccc2cc(Br)ccc2c1-c1c(O)ccc2cc(Br)ccc12,55.4%
10,COc1ccc(/C=C2\Oc3cc(OCCCN4CCCC4)ccc3C2=O)c(OC)c1,87.9%
11,CC(=O)Nc1ccc(/C=C/C(=O)c2ccccc2)cc1,102%
12,CC1CCC(C)N(C)C1 (centres undefined),104%
13,O=Nc1c(-c2cccc([N+](=O)[O-])c2)nc2ncccn12,83.4%
14,COc1cc2c(=O)n(C3CCCCCC3)c3c4cc[nH]c4ncc3c2cc1OC,77.1%
15,CN1C(=O)N(C)C2C1NN=c1s/c(=C\C=C\c3ccccc3)c(=O)n12 (centres undefined),64.3%
16,O=C1c2ccccc2-c2ccccc2C1(Cl)Cl,-20.8% (active)
17,CC(C)(C)n1cc(-c2ccnc(NCCCNS(=O)(=O)c3ccc(Br)cc3)c2)c(-c2cccc(O)c2)n1,47.1%
18,O=C(Nc1ccncc1)C(=O)c1cn(S(=O)(=O)c2ccccc2F)c2ccccc12,25.9%
19,Nc1cccc(-c2nc3sccn3c2-c2ccnc(NCCNS(=O)(=O)c3ccc(C(F)(F)F)cc3)n2)c1,56%
